Compound activity deposited in PubChem by National Center for Advancing Translational Sciences (NCATS).
Shown are actives, neighbours in structure and some others; about 2.2% of the full set was active somewhere.
Nrf2 activator = qHTS of Nrf2 Activators | AREc32 ARE-luciferase reporter (MCF7-derived line), luminescence, 24 h | Potency, µM (top dose mostly 46.1 µM), for inactives: top-dose activation, hits mostly activators | actives 0.31% (n = 410,000); further: potency means the concentration at half of the fitted maximal effect; % of control where 0% means no effect; nearly all actives have a fitted effect of over 65% in size
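AREc32 cells carrying an ARE-driven firefly luciferase reporter were seeded at 1000 cells/well in OPTI-MEM with 5% FBS, then exposed to compound for 24 hr at 37 deg C. Luminescence was read with Steady-Glo after 30 min at RT.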
B2AR arrestin = qHTS assay of beta-arrestin-biased ligands of beta2-adrenergic receptor | AID 492947, 2010 | Potency, µM (titrated, usually from 46.1 µM), for inactives: top-dose activation, actives largely listed as activators | beta-arrestin recruitment to beta2AR, cell-based reporter | actives 0.02% (n = 330,000);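 further: potency means the concentration at half of the fitted maximal effect; 0% = DMSO controls and full agonism = EC100 isoproterenol or metaproterenol; nearly all actives have a fitted effect of over 65% in size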
Target sequence (P07550 whole entry, looked up): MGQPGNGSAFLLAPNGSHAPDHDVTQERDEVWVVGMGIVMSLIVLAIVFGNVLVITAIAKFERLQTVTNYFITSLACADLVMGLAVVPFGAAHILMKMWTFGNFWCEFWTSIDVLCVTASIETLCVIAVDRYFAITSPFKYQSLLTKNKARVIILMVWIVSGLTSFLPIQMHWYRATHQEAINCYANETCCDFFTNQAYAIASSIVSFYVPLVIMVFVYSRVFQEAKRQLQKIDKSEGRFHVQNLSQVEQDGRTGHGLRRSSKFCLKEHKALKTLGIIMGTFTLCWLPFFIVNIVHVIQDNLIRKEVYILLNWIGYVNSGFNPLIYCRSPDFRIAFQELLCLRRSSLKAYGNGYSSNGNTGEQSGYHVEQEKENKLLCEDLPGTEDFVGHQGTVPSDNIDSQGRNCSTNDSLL
Nrf2 inh = Nrf2 qHTS screen for inhibitors; A549 ARE-Fluc reporter, luciferase luminescence, 18-24 h; Potency, µM (series often up to 46 µM), inactives show at the top dose activity change, negative = inhibition, usual class: inhibitors; actives 2.1% (n = 360,000); AID 504444, 2011; further: potency means the concentration at half of the fitted maximal effect; on the % scale 0 is the no-effect control and ±100 the full control effect; nearly all actives have a fitted effect of over 60% in size
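Cells were seeded and rested 2 h, then exposed to compounds for 18-24 h. CellTiter-Fluor was read first as a viability measure. BugLite was added 15 min before the final luminescent read of ARE-luciferase activity in A549 cells.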
miR-21 reporter = qHTS Assay for Modulators of miRNAs and/orActivators of miR-21; Potency, µM (doses to about 38.3 µM), for inactives: at the highest dose activity change, positive = activation, actives largely listed as activators; HeLa miR-21 FLuc reporter, luciferase, 48 h; AID 2288, 2010; 340,000 tested, under 10 active;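 further: % of control where 0% means no effect; miR-21 action dims this reporter so a rising signal means less miR-21 action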
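Luminescence from a firefly luciferase reporter carrying a miR-21 binding site downstream, stably expressed under a CMV promoter in HeLa cells that make miR-21 endogenously, reports miRNA modulation after 48 h compound exposure up to approximately 40uM final.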
A549 tox = Nrf2 qHTS screen for inhibitors: counterscreen for cytotoxicity. A549 ARE-Fluc cells, CellTiter-Fluor viability, 18-24 h. Potency, µM (series often up to 46 µM), for the others: at the highest dose activity change, negative = cytotoxicity, actives largely listed as inhibitors. actives 0.16% (n = 390,000); further: potency means the concentration at half of the fitted maximal effect; on the % scale 0 is the no-effect control and ±100 the full control effect
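Cytotoxicity counterscreen: CellTiter-Fluor fluorescence was measured in A549 ARE_Fluc cells after 18-24 h of compound exposure in a concentration series. The subsequent BugLite luminescent read reports ARE-luciferase activity.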
Numbers without * were called inactive; ? = inconclusive; . = not tested or not shown. The call rests on the fitted dose curve; in most records, active means well fitted curve in the direction sought with a large enough effect; inconclusive means small, poorly fitted or top-dose-only effect, or another doubt; inactive means no such curve, though single readings can be large; an effect the other way counts as inactive or inconclusive.

SMILES | Nrf2 activator | B2AR arrestin | Nrf2 inh | miR-21 reporter | A549 tox
Cc1csc2c(N3CCN(C(=O)Nc4ccc(OC(F)(F)F)cc4)CC3)ncnc12 | 0% | -1% | 21µM* | -8% | -19%
CCOc1ccc(/C=C/C(=O)c2cc(Br)ccc(=O)c2O)cc1 | 21% | 4% | 16µM* | ? | -29%
Cc1cc(Cl)ccc1NC(=S)NCCC(c1ccccc1)c1ccccc1 | 3% | 0% | 16µM* | 8% | ?
COc1ccc(CNC(=O)c2csc(Cc3ccc(Cl)cc3)n2)cc1 | 3% | 0% | 23µM* | 4% | 9%
CCN(Cc1ccccc1)C(=O)c1cccc(S(=O)(=O)N2CCN(c3ccc(F)cc3)CC2)c1 | 0% | 0% | 15µM* | . | -16%
Cc1csc2c(N3CCC(C(=O)O)CC3)ncnc12 | 0% | 0% | -4% | -25% | -18%
Cc1csc(-c2ccc3cc(Cl)cc(Cl)c3n2)n1 | 2.5µM* | . | . | . | .
Cc1cncn1CCc1nc2c3ccccc3nc(SCC(=O)Nc3ccc(F)cc3)n2n1 | -1% | . | . | 10% | 0%
O=C(Cc1ccccc1)Nc1sc2c(c1C(=O)Nc1ccc(Cl)cc1)CCOC2 | . | . | -20% | . | -2%
Cc1ccc(N2CCN(C(=O)c3c(C)oc4nc(C)nc(N5CCCC5)c34)CC2)c(C)c1 | 0% | . | 0% | -5% | -1%
CCCCCc1ccc(OCCCC[n+]2ccccc2)c(CCCCC)c1 | -2% | 0% | 18µM* | ? | ?
Cc1cc(NC(=O)CSc2nc3c(sc4ccccc43)c(=O)n2CCc2ccccc2)n[nH]1 | -1% | 0% | -27% | 0% | -10%
Cc1cc(C)cc(-n2ncc3c2CCCC3NC(=O)C2(C(N)=O)CC2)c1 (stereo unspecified) | 3% | 0% | ? | ? | -1%
COC(=O)c1ccccc1NC(=O)CSc1c2c(nc3ccc(Cl)cc13)CCCC2 | 10% | . | 3% | -7% | 0%
Cc1cccc(OCCn2c(NC(=O)c3ccco3)nc3ccccc32)c1 | 5% | 0% | 18µM* | 11% | -4%
Cc1[nH]c2ccccc2c1/C=N/NC(=S)NC(C)C | 5% | 0% | 15µM* | -21% | ?
CN1C(=O)C2C3c4ccccc4C(c4ccccc43)[C@@H]2C1=O (stereo partly specified) | 0% | 0% | 1% | -2% | -2%
NS(=O)(=O)c1ccc(N/N=C/c2cn(-c3ccccc3)nc2-c2cccs2)c([N+](=O)[O-])c1 | -2% | 0% | 10µM* | -14% | 13µM*
C=CCn1c2ccccc2c2nnc(SCCCn3c(=O)[nH]c4ccccc43)nc21 | 0% | 0% | 13µM* | 16% | -14%
COc1ccccc1N1CCN(c2ncnc3c2nc2n3CCCC2)CC1 | 0% | . | 21µM* | 10% | -16%
O=c1c2ccccc2nc2n1-c1ccccc1CCC2 | 0% | 0% | -4% | 9% | -16%
O=C(CNC(=O)c1ccc(-c2ccccc2)cc1)OC(C(=O)Nc1cc(C(F)(F)F)ccc1Cl)c1ccccc1 (stereo unspecified) | . | . | -6% | . | 4%
CCN(CC)C(=O)CSc1nc(-c2ccccc2)cc(-c2ccc(OC)cc2)c1C#N | 0% | . | 3% | -10% | -4%
Cn1nnnc1SCCNCc1ccccc1OCc1ccc(Cl)cc1Cl | -5% | . | 12µM* | 18% | -1%
COC(=O)c1c(-c2ccc(Cl)cc2)noc1N1CCN(c2cccc(OC)c2)CC1 | 0% | . | . | 4% | -2%
SMILES | Nrf2 activator | B2AR arrestin | Nrf2 inh | miR-21 reporter | A549 tox
O=C(N/N=C/C(Br)=C/c1ccccc1)c1cccs1 | 10µM* | 0% | ? | -49% | ?
CCCCCn1ncc2c3sc(C)cc3n(C)c2c1=O | . | . | ? | . | -3%
Cc1nn2c(=O)cc(COC(=O)c3ccc(NC(=O)CCc4ccccc4)cc3)nc2s1 | -1% | . | . | -5% | 3%
Cc1ccc(-n2ncc3c2CCCC3NC(=O)c2ccoc2)cc1C (stereo unspecified) | 0% | -1% | ? | 4% | -11%
O=S(=O)(c1cccc(Cl)c1)N1CCN(c2nc(-c3ccccc3)nc3ccccc23)CC1 | . | . | 20% | . | -2%
O=C(/C=C\Nc1ccccc1Br)c1ccc2c(c1)OCO2 | 0% | 0% | 2.1µM* | 21% | -5%
Cc1cccc(C(=O)Nc2sc3c(c2C(=O)O)CCC3)c1 | 0% | 13% | ? | 24% | ?
COc1ccc(C)cc1NC(=O)Nc1cccc(C(=O)O)c1 | 0% | -1% | 1% | -4% | 1%
O=S(=O)(CC(CN1CCCCC1)N1CCCCC1)c1ccccc1 (stereo unspecified) | 0% | 0% | 18µM* | ? | ?
COc1ccc(CCNC(=O)c2csc3c2CCCCC3)c(OC)c1 | 3% | . | ? | 12% | 9%
CCn1cc(CNC(=O)c2ccc(OC3CCN(Cc4ccccn4)CC3)cc2)cn1 | 3% | -1% | 12µM* | 12% | 1%
CCOC(=O)c1ccc(N2C(=O)c3n[nH]c(C)c3C2c2ccc(OC)cc2OC)cc1 (stereo unspecified) | -2% | 0% | 18µM* | 5% | ?
COc1ccc(Nc2nc3ccccc3nc2NS(=O)(=O)c2ccc(NC(C)=O)cc2)cc1 | -1% | -1% | -18% | -17% | -7%
Cc1nc2c(-c3ccc(Cl)cc3)c(C)[nH]n2c(=O)c1Cc1ccccc1 | 3% | 0% | 15µM* | ? | ?
CCCCc1c(C)nc2c(-c3ccc(OC)cc3)c(C)[nH]n2c1=O | 2% | . | 21µM* | 0% | -16%
c1csc(-c2nc(-c3ccc(-c4ccon4)s3)no2)c1 | 5.6µM* | -1% | ? | -65% | 2%
Cc1oc(-c2ccc(Cl)cc2)nc1CN1CCCC(C(=O)NC2CC2)C1 (stereo unspecified) | 2% | 0% | 24% | -1% | ?
COc1cccc(C2c3c(ncn(-c4ccccc4C#N)c3=N)Oc3ccc4ccccc4c32)c1 (stereo unspecified) | . | . | ? | . | -2%
COc1cccc(CN(C)C(=O)c2ccc(Cl)c(S(=O)(=O)N3CCCCCC3)c2)c1OC | 1% | . | 18µM* | . | -16%
Cc1nnsc1S(=O)c1ccc(Cl)c(Cl)c1 (stereo unspecified) | 11µM* | 0% | -17% | ? | -9%
Cc1ccccc1OCc1nc2ccccc2c(=O)n1/N=C/c1c[nH]c2ccccc12 | 6% | 1% | ? | -14% | ?
COc1ccc(-c2nc3sc(CCNC(=O)C(=O)Nc4ccccc4C#N)c(C)n3n2)cc1 | 0% | . | . | 1% | -2%
COc1ccc(NC(=O)Nc2cc(F)ccc2C)cc1 | 0% | 0% | 21µM* | -3% | -9%
